Results as given in PubChem BioAssay AID720706 (Broad Institute, 2013).
The whole screen tested about 350,000 compounds, of which about 5,500 (1.6%) were called active.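 The calls were made as follows: active = significant combined selectivity score with lowered wild-type GFP, culture density cut under 30%, mutant RFP and density less affected; inactive = any of these conditions unmet.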 Only a selection was taken, and actives are over-represented in it overall.

Assay: reduced GFP signal of wild-type E. coli, primary screen, bacterial rRNA inhibitor project, GFP/RFP fluorescence, OD600, single point (AID 720706)
Settings: E. coli WT GFP vs humanized-ribosome RFP mutants, 24 h; GFP signal change (wild-type ribosome): stronger effect = lower value, DMSO median 0, no signal -100; OD600 change: measured here: OD600 growth, DMSO median 0, no signal -100; RFP signal change: measured here: RFP humanized mutant strains, DMSO median 0, no signal -100, concentration not given here
With `Cc1onc(-c2c(F)cccc2Cl)c1C(=O)Nc1cccc(S(=O)(=O)N2CCCCC2)c1` the GFP signal change (wild-type ribosome) was -6.88% (inactive), the OD600 change was -20.2% and the RFP signal change was -1.93%. For `Nc1nc(SCC(=O)NCCN2CCOCC2)nc2sc3c(c12)CCC3`, the GFP signal change (wild-type ribosome) was 4% (inactive), the OD600 change was 8.61% and the RFP signal change was -0.37%. For `CN(C)CC#Cc1ccc([C@@H]2[C@H](CO)N3CCCCN(C(=O)NC4CCCC4)C[C@@H]23)cc1`, the GFP signal change (wild-type ribosome) was 5.92% (inactive), the OD600 change was 4.22% and the RFP signal change was 0.0255%. In the case of `C[C@@H]1CN([C@@H](C)CO)C(=O)c2cc(N(C)C)ccc2O[C@@H](C)CCCCO[C@@H]1CN(C)C(=O)CCC(F)(F)F`, the GFP signal change (wild-type ribosome) is reported as -1.52% (inactive), the OD600 change is reported as -0.235% and the RFP signal change is reported as 1.42%. In the case of `O=S(=O)(NC[C@H]1[C@H](c2ccccc2)[C@H](CO)N1CC1CC1)c1ccccc1`, the GFP signal change (wild-type ribosome) is reported as -3.76% (inactive), the OD600 change is reported as -2.41% and the RFP signal change is reported as -1.76%. For `C[C@@H]1CCCCO[C@@H](CN(C)C(=O)Nc2ccc(F)cc2)[C@H](C)CN([C@@H](C)CO)C(=O)c2cc(NS(C)(=O)=O)ccc2O1`, the GFP signal change (wild-type ribosome) was -0.965% (inactive), the OD600 change was -0.127% and the RFP signal change was 0.106%. With `C[C@@H]1CN([C@@H](C)CO)S(=O)(=O)c2ccc(C#C[C@@H](C)O)cc2O[C@@H]1CN(C)CC1CC1` the GFP signal change (wild-type ribosome) was 1.29% (inactive), the OD600 change was -4.39% and the RFP signal change was -1.26%. For `Cc1ccc(OCCCn2c(=O)oc3ccccc32)cc1`, the GFP signal change (wild-type ribosome) was -33.5% (active), the OD600 change was -20.9% and the RFP signal change was -1.83%. In the case of `COCCCNC(=O)/C=C/c1ccc(OCc2c(F)cccc2Cl)cc1`, the GFP signal change (wild-type ribosome) is reported as -4.38% (inactive), the OD600 change is reported as -2.58% and the RFP signal change is reported as -3.12%. With `C[C@H]1CCCCO[C@@H](CN(C)C(=O)Nc2cccc3ccccc23)[C@@H](C)CN([C@@H](C)CO)C(=O)c2cc(NS(=O)(=O)c3cn(C)cn3)ccc2O1` the GFP signal change (wild-type ribosome) was 0.08% (inactive), the OD600 change was -14.1% and the RFP signal change was 8.18%. For `C[C@@H]1CCCCO[C@H](CN(C)S(=O)(=O)c2ccccc2)[C@@H](C)CN([C@H](C)CO)C(=O)c2cc(NC(=O)Nc3ccc(F)cc3)ccc2O1`, the GFP signal change (wild-type ribosome) was 4.23% (inactive), the OD600 change was 5.59% and the RFP signal change was -0.807%. With `O=C(CN1CCOCC1)Nc1cccc([N+](=O)[O-])c1` the GFP signal change (wild-type ribosome) was 31.7% (inactive), the OD600 change was 26.8% and the RFP signal change was 1.38%. In the case of `COc1cccc(S(=O)(=O)N2CCCCN3[C@H](CO)[C@H](c4ccc(C#CC5CC5)cc4)[C@H]3C2)c1`, the GFP signal change (wild-type ribosome) is reported as -57.8% (inactive), the OD600 change is reported as -71% and the RFP signal change is reported as -6.51%. With `CCOC(=O)C1(C)NC(c2ccco2)C2C(=O)N(c3ccccc3)C(=O)C21` (configuration not stated) the GFP signal change (wild-type ribosome) was 7.82% (inactive), the OD600 change was 18.6% and the RFP signal change was 3.41%. With `CCCNC(=O)C[C@@H]1CC[C@H]2[C@@H](COc3ccc(NC(=O)C4CCCC4)cc3C(=O)N2C)O1` the GFP signal change (wild-type ribosome) was 2.97% (inactive), the OD600 change was 3.62% and the RFP signal change was 0.145%. With `C=CCOC(=O)C1=C(C)NC(C)=C(C(=O)OCC=C)C1c1cccs1` the GFP signal change (wild-type ribosome) was -17.1% (active), the OD600 change was -4.32% and the RFP signal change was 3.89%. For `O=C(Nc1nnc(SCc2c(Cl)cccc2Cl)s1)c1cccc([N+](=O)[O-])c1`, the GFP signal change (wild-type ribosome) was 1.43% (inactive), the OD600 change was -3.04% and the RFP signal change was -1.26%. For `CC(C)(C)C(c1nc2ccccc2[nH]1)n1c(Cc2csc3ccccc23)nc2ccccc21` (configuration not stated), the GFP signal change (wild-type ribosome) was -9.17% (inactive), the OD600 change was -4.49% and the RFP signal change was 9.77%. In the case of `Cc1cccc(CN2CCN(C3CN(Cc4cn(Cc5ccccc5F)nn4)S(=O)(=O)C3)CC2)c1` (configuration not stated), the GFP signal change (wild-type ribosome) is reported as 6% (inactive), the OD600 change is reported as 11% and the RFP signal change is reported as -3.05%. In the case of `CN(Cc1ccccc1)C(=O)CSc1nc2ccccc2[nH]1`, the GFP signal change (wild-type ribosome) is reported as -2.78% (inactive), the OD600 change is reported as 2.36% and the RFP signal change is reported as -0.812%. For `Nc1ccc(N=Nc2ccccc2Cl)c(N)n1`, the GFP signal change (wild-type ribosome) was -31.4% (active), the OD600 change was -18.6% and the RFP signal change was -5.26%. With `Cc1ccc(S(=O)(=O)Nc2ccc3c(c2)C(=O)N([C@@H](C)CO)C[C@H](C)[C@@H](CN(C)S(=O)(=O)c2ccc(C)cc2)O3)cc1` the GFP signal change (wild-type ribosome) was 0.928% (inactive), the OD600 change was 0.52% and the RFP signal change was 1.47%. In the case of `CSc1ccccc1OCc1cc(C(=O)N(C)CCc2c(C)n[nH]c2C)no1`, the GFP signal change (wild-type ribosome) is reported as -27.9% (inactive), the OD600 change is reported as -25.7% and the RFP signal change is reported as -4.44%. With `CCN(CC)CCN(C(=O)c1ccc2c(c1)CCCC2)c1nc2c(OC)cccc2s1` the GFP signal change (wild-type ribosome) was -52.2% (inactive), the OD600 change was -75.4% and the RFP signal change was -16.6%. In the case of `CN(C)C(=O)[C@H]1[C@H](CO)[C@H]2Cn3c(ccc(-c4ccc(F)cc4)c3=O)[C@H]2N1C(=O)c1ccccn1`, the GFP signal change (wild-type ribosome) is reported as 3.15% (inactive), the OD600 change is reported as 9.51% and the RFP signal change is reported as 0.335%. For `COC(=O)C1=CN(Cc2ccc(OC)c(OC)c2)C=C(C(=O)OC)C1c1cccs1`, the GFP signal change (wild-type ribosome) was -4.13% (inactive), the OD600 change was -22.2% and the RFP signal change was 6.91%. In the case of `O=C1Nc2ccccc2NC(c2ccc3c(c2)OCO3)=C1N(Cc1ccc(F)cc1)C(=O)c1ccco1`, the GFP signal change (wild-type ribosome) is reported as -28.3% (active), the OD600 change is reported as -22.6% and the RFP signal change is reported as 8%. For `COc1ccc(-c2ccc3c(c2)[C@H]2[C@H](CCN2C(=O)C2CCOCC2)[C@H](CO)N3C)cc1`, the GFP signal change (wild-type ribosome) was -4.42% (inactive), the OD600 change was -4.78% and the RFP signal change was -1.56%. In the case of `CO[C@@H]1CN(C)C(=O)c2ccc(NC(=O)Nc3cc(F)ccc3F)cc2OC[C@@H](C)N(C)C[C@@H]1C`, the GFP signal change (wild-type ribosome) is reported as -5.36% (inactive), the OD600 change is reported as -19.5% and the RFP signal change is reported as 0.48%.
